A number with no mark means an inactive call.
Tests used:
NHEM-hTERT = assay: cell viability relative to DMSO control (fraction of DMSO control); higher = less cytotoxic, active = 0.5 or less; conditions: 1 µM; 120 h
Procedure, shortened: (§1)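 A library of 315 approved anti-cancer drugs (TargetMol) was acoustically pre-spotted into 384-well plates and tested at 1 µM in duplicate for 120 h. Cells were added in 40 µl per well: NHEM-hTERT immortalized melanocytes at 2500/well, and patient-derived Mel-DCC-11 and its resistant subline Mel-DCC-11-R at 1500/well. The subline was tested both alone and with 8 µM of its selecting drug. Viability was read by ATPlite 1step luminescence, normalised to DMSO controls and averaged over duplicates.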

Mel-DCC-11-R = assay: cell viability relative to DMSO control (fraction of DMSO control); higher = less cytotoxic, active = 0.8 or less; conditions: 1 µM, 120 h
Procedure, shortened: as §1

| Compound | cell viability (NHEM-hTERT) | cell viability (Mel-DCC-11-R; vemurafenib co-treatment 0 µM) | cell viability (Mel-DCC-11-R; vemurafenib co-treatment 8 µM) |
| --- | --- | --- | --- |
| COc1cc2nccc(Oc3ccc(NC(=O)C4(C(=O)Nc5ccc(F)cc5)CC4)cc3)c2cc1OC [Cabozantinib] | 0.739 | 1.1 | 0.427 (active) |
| COc1cc(NS(C)(=O)=O)ccc1Nc1c2ccccc2nc2ccccc12 [Amsacrine] | 0.72 | 1.06 | 0.539 (active) |
| Cc1c(C)c2c(c(C)c1O)CCC(C)(COc1ccc(CC3SC(=O)NC3=O)cc1)O2 (stereo not drawn) [Troglitazone] | 1.05 | 1.01 | 1.12 |
| CC(C)(C#N)c1cc(Cn2cncn2)cc(C(C)(C)C#N)c1 [Anastrozole] | 1.02 | 1 | 1.01 |
| CNC(=O)c1cc(Oc2ccc(NC(=O)Nc3ccc(Cl)c(C(F)(F)F)c3)cc2)ccn1 [Sorafenib] | 1.02 | 0.898 | 1.2 |
| CN(C)CCCN1c2ccccc2Sc2ccc(Cl)cc21.Cl [Chlorpromazine hydrochloride] | 1.06 | 1.06 | 1.11 |
| O=C(c1cc(Cc2n[nH]c(=O)c3ccccc23)ccc1F)N1CCN(C(=O)C2CC2)CC1 [Olaparib] | 0.988 | 1.09 | 0.92 |
| Oc1c(I)cc(Cl)c2cccnc12 [Clioquinol] | 0.798 | 0.866 | 0.847 |
| C=C(c1ccc(C(=O)O)cc1)c1cc2c(cc1C)C(C)(C)CCC2(C)C [Bexarotene] | 1.2 | 1.07 | 1.59 |
| CC(=O)OCC(=O)[C@@]1(O)CC[C@H]2[C@@H]3CCC4=CC(=O)C=C[C@]4(C)[C@H]3[C@@H](O)C[C@@]21C [Prednisolone-21-acetate] | 0.931 | 1.14 | 1.04 |
| C=CC(=O)Nc1cc(Nc2nccc(-c3cn(C)c4ccccc34)n2)c(OC)cc1N(C)CCN(C)C [Osimertinib] | 1.16 | 1.06 | 0.884 |
| CC[C@@]1(O)C(=O)OCc2c1cc1n(c2=O)Cc2cc3cc(O)ccc3nc2-1 [10-Hydroxycamptothecin] | 0.731 | 0.478 (active) | 0.249 (active) |
| CC1(C)[C@@H](O[C@H]2O[C@H](C(=O)O)[C@@H](O)[C@H](O)[C@H]2OC2O[C@H](C(=O)O)[C@@H](O)[C@H](O)[C@H]2O)CC[C@]2(C)[C@H]3C(=O)C=C4[C@@H]5C[C@@](C)(C(=O)O)CC[C@]5(C)CC[C@@]4(C)[C@]3(C)CC[C@@H]12 (stereo partly drawn) [Glycyrrhizin] | 1.01 | 1.06 | 1.19 |
| CCc1cnn2c(NCc3ccc[n+]([O-])c3)cc(N3CCCC[C@H]3CCO)nc12 [Dinaciclib] | 0.212 (active) | 0.062 (active) | 0.0642 (active) |
| COC(=O)[C@]12CCC(C)(C)C[C@H]1[C@H]1C(=O)C=C3[C@@]4(C)C=C(C#N)C(=O)C(C)(C)[C@@H]4CC[C@@]3(C)[C@]1(C)CC2 [Bardoxolone Methyl] | 0.0925 (active) | 0.833 | 0.578 (active) |
| Cc1cn(-c2cc(NC(=O)c3ccc(C)c(Nc4nccc(-c5cnccn5)n4)c3)cc(C(F)(F)F)c2)cn1 [Radotinib] | 1.09 | 1.19 | 1.27 |
| CCCCCCCCCCCCCCCC(=O)OC/C=C(C)/C=C/C=C(C)/C=C/C1=C(C)CCCC1(C)C [Retinol palmitate] | 0.993 | 1.02 | 0.978 |
| O=c1cc[nH]c(=O)[nH]1 [Uracil] | 1.1 | 0.875 | 1.01 |
| Nc1nc(F)nc2c1ncn2[C@@H]1O[C@H](COP(=O)(O)O)[C@@H](O)[C@@H]1O [Fludarabine Phosphate] | 1.2 | 1.07 | 1.16 |
| CC1(C)CCC(C)(C)c2cc(NC(=O)c3ccc(C(=O)O)cc3)ccc21 [Tamibarotene] | 1.09 | 0.958 | 1.21 |
| NC1CCCCC1N.O=C([O-])C(=O)[O-].[Pt+2] (stereo not drawn) [Oxaliplatin] | 1.05 | 1.01 | 1.12 |

Reference: the supplement of paper PMC12808144
